Laboratory results: PubChem BioAssay AID2314 (National Center for Advancing Translational Sciences (NCATS), 2010)
Screen size: about 300,000 compounds; about 37,000 (12%) were called active. The sample as a whole holds a higher share of actives than the screen did. Values without a mark were called inactive. Rule as the data show it: active = max response mostly above about 13% (no sharp cut-off); inactive = mostly below about 14%.

Assay: Cycloheximide Counterscreen for Small Molecule Inhibitors of Shiga Toxin; also: read at 38.3 µM for the half of the compounds with a filed dose; 0% is about no effect
Conditions: cell reporter, cycloheximide protein synthesis inhibition counterscreen; stronger effect = higher value

In order of rising max response:
1. O/N=C(\C[n+]1ccccc1)c1ccc(Br)cc1  -6.18%
2. O=S(=O)(NCc1cccnc1)c1ccc(Br)s1  -6.09%
3. O=C(Nc1nnc(C2CC2)s1)C1=NN(C2CCS(=O)(=O)C2)C(=O)CC1 (stereo not drawn)  -6.02%
4. CCCCC(=O)Nc1c2c(nn1-c1ccc([N+](=O)[O-])cc1)CS(=O)(=O)C2  -4.82%
5. O=c1onc(-c2c(F)cccc2F)n1-c1ccccc1Cl  -4.66%
6. O=C(Nc1nnc(SCc2ccccc2Cl)s1)c1cccc([N+](=O)[O-])c1  -4.31%
7. O=C(O)c1cc2c(cc1NC(=O)c1c(F)cccc1Cl)OCCCO2  -4.07%
8. COc1ccc(NC(=O)CCC(=O)Nc2nnc(C3CCCCC3)s2)cc1  -3.75%
9. CC1CCN(c2ccc(C(=O)Nc3nnc(C4CC4)s3)cc2[N+](=O)[O-])CC1  -2.98%
10. Cc1cc(C)c(NC(=O)C[N+](C)(C)CC(O)COc2cccc3ccccc23)c(C)c1 (stereo not drawn)  -2.87%
11. CS(=O)(=O)N1CCN(C(=O)Cc2ccccc2)CC1  -2.32%
12. O=C(NC1CCCCCC1)c1cccnc1Sc1ccc(Cl)cc1  -2.31%
13. CCc1ccc(C2N3CC4([N+](=O)[O-])CN2CC([N+](=O)[O-])(C3)C4(C)C)cc1 (stereo not drawn)  -2.16%
14. CCOC(=O)CSc1nnc(NC(=O)c2cccc(S(=O)(=O)N3CCCC3)c2)s1  -1.74%
15. CS(=O)(=O)N1CCN(c2cccc(Cl)n2)CC1  -1.63%
16. CN(C)C(=O)CCC(=O)N1CCCCC1C(=O)Nc1ccc(Oc2ccccc2F)cc1 (stereo not drawn)  -1.6%
17. CC1CC(=O)N(CC(=O)Nc2cccc(Cl)c2)c2ccccc2S1(=O)=O (stereo not drawn)  -1.52%
18. COc1ccc(CNS(=O)(=O)c2cc(-c3cc(C)no3)ccc2C(C)C)cc1  -0.908%
19. O=C(c1cc2ccccc2s1)N1CCN(c2ccccn2)CC1  -0.772%
20. Cc1cc(C)c[n+](-c2nc3ccccc3nc2[N-]S(=O)(=O)c2cccs2)c1  -0.756%
21. COc1ccccc1CNC(=O)c1ccc(N(C)S(=O)(=O)c2ccc(C)cc2)cc1  -0.735%
22. CC1CCN(C(=O)CCc2nnc3ccc(NCc4ccco4)nn23)CC1  -0.588%
23. Cc1coc2c(O)cc3c(c12)OC1(N2CCCCC2)C(=O)NCCCC31 (stereo not drawn)  -0.492%
24. Cc1ccc(S(=O)(=O)N(C)CC(=O)NCCc2c[nH]c3ccccc23)cc1  0.209%
25. Cc1ccc(N=Cc2c(O)n(-c3nccs3)c(=O)c3ccccc23)c(C)c1  0.787%
26. C=CCC(NCc1ccco1)c1ccc(OC)cc1 (stereo not drawn)  1.37%
27. Cc1cccc(NC(=O)NC2(C)CCS(=O)(=O)C2)c1 (stereo not drawn)  1.38%
28. COc1ccc(Nc2nc(Cl)nc(NCc3ccco3)n2)cc1  5.68%
29. Cc1cccc(NC(=O)CSCC(=O)Nc2nnc(C3CC3)s2)c1  6.4%
30. CCSc1nnc(NC(=O)Cc2ccccc2OC)s1  7.43%
31. COc1ccc(C)cc1NC(=O)NCCCCc1ccccc1  7.65%
32. O=C(Cc1cccs1)Nc1nnc(C2CC2)s1  8.46%
33. COc1ccccc1CNC(=O)[C@@H]1CCCN1C(=O)[C@@H]1Cc2ccccc2CN1C(=O)OC(C)(C)C  8.54%
34. NNC(=O)c1cccc(COCC(F)(F)C(F)F)c1  9.81%
35. CCC(C)(C)NC(=O)C(c1ccc(O)cc1)N(Cc1ccco1)C(=O)CCC(=O)Nc1ccccn1 (stereo not drawn)  13.8%
36. Cc1occc1C(=O)Nc1nnc(-c2ccncc2)s1  15.8%
37. Cc1ccc(COc2ccc(C(=O)NN)cc2)cc1  15.8%
38. CCCSc1nc(NCc2ccco2)c2c3c(sc2n1)COC(C)(CC)C3 (stereo not drawn)  24.2%
39. NC(=O)CSc1nnc(NC(=O)c2ccc(Br)o2)s1  27.9%

For COc1ccc(Nc2nc(NCc3ccco3)nc(N/N=C/c3ccccc3Cl)n2)cc1, the max response was 16.9% (active).
In the case of CS(=O)(=O)N1CCc2nc(-c3ccccc3)sc2C1, the max response is reported as 47.1% (active).
For Cc1occc1C(=O)Nc1nnc(C2CCCCC2)s1, the max response was 17.4% (active).
For O=C(Nc1nnc(C2CC2)s1)c1ccccn1, the max response was 34.9% (active).
For O=C(Nc1nnc(C2CC2)s1)c1cc(Cl)sc1Cl, the max response was 12.2% (active).
For CC(C)c1cc(C(N)=O)c(NC(=O)c2cccc(COc3ccc(Br)cc3)c2)s1, the max response was 142% (active).
In the case of O=S(=O)([N-]c1nc2ccccc2nc1-[n+]1ccc(Cc2ccccc2)cc1)c1ccc(Br)s1, the max response is reported as 10.5% (active).
With C=CCSc1nnc(NC(=O)c2ccc(NC(C)=O)cc2)s1 the max response was 14.5% (active).
In the case of CCSc1nnc(NC(=O)c2ccc(C)cc2)s1, the max response is reported as 32.4% (active).
